# Experiments:
# Test in all cases: universal protein binding microarray (PBM); transcription factors of Arabidopsis thaliana; high values mean tight binding
# GST-ANAC092(1-176) = biological target: T1, GST-ANAC092(1-176) (Arabidopsis thaliana, UniProt Q9FKA0 1-176); details: protein: recombinant; tags: GST; chain copies: 2; dsDNA, one strand shown
# T1 sequence: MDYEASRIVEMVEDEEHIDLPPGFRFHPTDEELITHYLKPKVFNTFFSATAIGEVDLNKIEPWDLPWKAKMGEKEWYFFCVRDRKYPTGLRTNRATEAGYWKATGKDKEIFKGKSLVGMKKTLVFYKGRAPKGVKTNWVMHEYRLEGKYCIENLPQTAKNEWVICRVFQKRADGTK
# Summary of the method: (§1)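 GST-tagged proteins (NAC-domain, full-length or DNA-binding-domain) were induced in cells, with zinc acetate supplied for zinc-finger proteins, then purified on glutathione–Sepharose 4B. Each was tested in duplicate at 200 to 500 nM final on custom all-10-mer Agilent 4 × 180K arrays rendered double-stranded by primer extension. The binding value is the normalised enrichment score (E-score) across gapped and ungapped 8-mers.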
# GST-NTL6(1-168) = GST-NTL6(1-168) (Arabidopsis thaliana, UniProt Q9SCK6 1-168); details: protein: recombinant; tags: GST; chain copies: 2; dsDNA, one strand shown
# Sequence of GST-NTL6(1-168) (Q9SCK6 1-168): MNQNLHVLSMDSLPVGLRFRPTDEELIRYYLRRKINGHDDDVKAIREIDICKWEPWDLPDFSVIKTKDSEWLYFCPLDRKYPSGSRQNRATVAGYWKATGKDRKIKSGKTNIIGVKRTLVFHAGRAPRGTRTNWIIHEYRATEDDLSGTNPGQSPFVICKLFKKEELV
# Summary of the method: as §1
# GST-ANAC019 NAC domain = biological target: T2, GST-ANAC019 NAC domain (Arabidopsis thaliana, UniProt Q9C932 14-162); details: protein: recombinant; tags: GST; chain copies: 2; dsDNA, one strand shown
# T2 sequence: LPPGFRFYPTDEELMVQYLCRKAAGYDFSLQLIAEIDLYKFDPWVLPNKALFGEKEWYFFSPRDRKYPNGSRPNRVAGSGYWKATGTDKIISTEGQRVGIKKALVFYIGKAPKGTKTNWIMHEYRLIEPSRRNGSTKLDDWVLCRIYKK
# Summary of the method: as §1
# GST-ANAC055(1-171) = biological target: T3, GST-ANAC055(1-171) (Arabidopsis thaliana, UniProt Q9LDY8 1-171); details: protein: recombinant; tags: GST; chain copies: 2; dsDNA, one strand shown
# T3 sequence: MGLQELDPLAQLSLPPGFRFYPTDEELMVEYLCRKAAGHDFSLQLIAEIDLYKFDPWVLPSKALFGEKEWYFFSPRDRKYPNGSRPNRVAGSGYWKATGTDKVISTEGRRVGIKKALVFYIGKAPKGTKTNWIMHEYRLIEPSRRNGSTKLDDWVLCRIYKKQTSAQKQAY
# Summary of the method: as §1
# GST-ATAF1 NAC domain = biological target: T4, GST-ATAF1 NAC domain (Arabidopsis thaliana, UniProt Q39013 7-158); details: protein: recombinant; tags: GST; chain copies: 2; dsDNA, one strand shown
# T4 sequence: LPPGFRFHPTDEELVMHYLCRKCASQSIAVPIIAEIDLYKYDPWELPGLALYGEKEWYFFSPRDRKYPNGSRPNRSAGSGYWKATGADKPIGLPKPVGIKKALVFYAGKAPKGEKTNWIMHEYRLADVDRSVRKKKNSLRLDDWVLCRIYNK
# Summary of the method: as §1
# [1] = biological target: T5, GST-ANAC092(1-285) full length (Arabidopsis thaliana, UniProt Q9FKA0 1-285); details: protein: recombinant; tags: GST; chain copies: 2; dsDNA, one strand shown
# T5 sequence: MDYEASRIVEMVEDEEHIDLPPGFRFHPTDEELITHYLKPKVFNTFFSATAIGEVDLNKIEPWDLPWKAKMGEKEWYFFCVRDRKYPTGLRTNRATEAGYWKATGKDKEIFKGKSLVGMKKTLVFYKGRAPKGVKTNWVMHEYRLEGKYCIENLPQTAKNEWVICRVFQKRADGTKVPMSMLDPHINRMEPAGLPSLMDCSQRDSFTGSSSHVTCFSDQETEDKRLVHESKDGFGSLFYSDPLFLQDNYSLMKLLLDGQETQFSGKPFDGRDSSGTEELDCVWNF
# Summary of the method: as §1
# GST-NAP(1-166) = biological target: T6, GST-NAP(1-166) (Arabidopsis thaliana, UniProt O49255 1-166); details: protein: recombinant; tags: GST; chain copies: 2; dsDNA, one strand shown
# T6 sequence: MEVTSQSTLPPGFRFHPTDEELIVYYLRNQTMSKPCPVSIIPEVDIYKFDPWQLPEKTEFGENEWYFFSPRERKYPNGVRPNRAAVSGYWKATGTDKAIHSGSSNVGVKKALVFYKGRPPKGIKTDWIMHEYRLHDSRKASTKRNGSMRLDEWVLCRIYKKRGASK
# Summary of the method: as §1
# GST-NST2(1-184) = biological target: T7, GST-NST2(1-184) (Arabidopsis thaliana, UniProt Q9M274 1-184); details: protein: recombinant; tags: GST; chain copies: 2; dsDNA, one strand shown
# T7 sequence: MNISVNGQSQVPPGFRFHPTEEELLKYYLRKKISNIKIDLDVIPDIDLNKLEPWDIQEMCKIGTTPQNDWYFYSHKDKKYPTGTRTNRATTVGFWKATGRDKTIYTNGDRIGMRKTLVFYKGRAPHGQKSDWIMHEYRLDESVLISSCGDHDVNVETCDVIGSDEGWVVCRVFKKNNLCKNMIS
# Summary of the method: as §1
# GST-SND1(1-203) = biological target: T8, GST-SND1(1-203) (Arabidopsis thaliana, UniProt Q9LPI7 1-203); details: protein: recombinant; tags: GST; chain copies: 2; dsDNA, one strand shown
# T8 sequence: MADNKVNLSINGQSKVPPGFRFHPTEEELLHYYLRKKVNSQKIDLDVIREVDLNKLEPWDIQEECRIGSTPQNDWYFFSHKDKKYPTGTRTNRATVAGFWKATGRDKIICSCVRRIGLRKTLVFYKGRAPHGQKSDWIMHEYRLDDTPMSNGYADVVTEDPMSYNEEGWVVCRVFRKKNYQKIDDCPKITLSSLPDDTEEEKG
# Summary of the method: as §1
# GST-VND3 NAC domain = biological target: T9, GST-VND3 NAC domain (Arabidopsis thaliana, UniProt Q9FH59 12-162); details: protein: recombinant; tags: GST; chain copies: 2; dsDNA, one strand shown
# T9 sequence: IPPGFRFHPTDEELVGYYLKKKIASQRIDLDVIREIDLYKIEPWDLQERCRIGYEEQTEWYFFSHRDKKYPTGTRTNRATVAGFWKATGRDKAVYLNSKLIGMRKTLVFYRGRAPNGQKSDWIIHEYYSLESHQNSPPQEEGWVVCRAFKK
# Summary of the method: as §1
# GST-VND7 NAC domain = biological target: T10, GST-VND7 NAC domain (Arabidopsis thaliana, UniProt Q9C8W9 9-158); details: protein: recombinant; tags: GST; chain copies: 2; dsDNA, one strand shown
# T10 sequence: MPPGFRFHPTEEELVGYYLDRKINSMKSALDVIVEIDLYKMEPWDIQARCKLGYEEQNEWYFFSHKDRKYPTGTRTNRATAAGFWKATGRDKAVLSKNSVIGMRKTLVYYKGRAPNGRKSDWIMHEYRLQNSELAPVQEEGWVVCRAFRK
# Summary of the method: as §1
# GST-WRKY1(266-371) = GST-WRKY1(266-371) (Arabidopsis thaliana, UniProt Q9SI37 266-371); details: protein: recombinant; tags: GST; dsDNA, one strand shown
# Sequence of GST-WRKY1(266-371) (Q9SI37 266-371): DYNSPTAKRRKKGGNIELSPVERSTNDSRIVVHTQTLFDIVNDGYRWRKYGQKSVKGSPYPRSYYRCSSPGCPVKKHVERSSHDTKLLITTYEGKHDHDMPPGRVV
# Summary of the method: as §1
# GST-NTL8 NAC domain = biological target: T11, GST-NTL8 NAC domain (Arabidopsis thaliana, UniProt Q9XIN7 14-156); details: protein: recombinant; tags: GST; chain copies: 2; dsDNA, one strand shown
# T11 sequence: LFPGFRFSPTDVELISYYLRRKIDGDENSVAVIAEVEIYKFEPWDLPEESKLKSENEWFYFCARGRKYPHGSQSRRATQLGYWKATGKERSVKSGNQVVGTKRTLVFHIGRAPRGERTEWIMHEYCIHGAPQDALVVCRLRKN
# Summary of the method: as §1
Sequence,binding signal (GST-ANAC092(1-176)) [E-score],binding signal (GST-NTL6(1-168)) [E-score],binding signal (GST-ANAC019 NAC domain) [E-score],binding signal (GST-ANAC055(1-171)) [E-score],binding signal (GST-ATAF1 NAC domain) [E-score],binding signal [1] [E-score],binding signal (GST-NAP(1-166)) [E-score],binding signal (GST-NST2(1-184)) [E-score],binding signal (GST-SND1(1-203)) [E-score],binding signal (GST-VND3 NAC domain) [E-score],binding signal (GST-VND7 NAC domain) [E-score],binding signal (GST-WRKY1(266-371)) [E-score],binding signal (GST-NTL8 NAC domain) [E-score]
GATACGTA,0.381,0.0687,0.428,0.415,0.341,0.385,0.458,0.253,0.257,0.405,0.424,0.0663,
GTAAGTCA,0.109,0.283,0.134,0.228,0.238,0.268,0.0612,0.21,0.234,0.19,0.232,0.429,
CTACGTTA,0.323,0.0691,0.152,0.144,0.228,0.382,0.135,0.335,0.478,0.24,0.164,0.0835,
AAGTAAGT,0.249,0.412,0.189,0.164,0.199,0.259,0.135,0.181,0.282,0.217,0.135,0.2,0.267
GTACGTCA,0.441,0.0743,0.413,0.295,0.366,0.45,0.363,0.244,0.422,0.38,0.373,0.228,0.149
ACGCAAGA,0.449,0.116,0.243,0.264,0.156,0.456,0.285,0.315,0.405,0.252,0.194,0.123,0.128

# — PMC4081100, “A DNA-binding-site landscape and regulatory network analysis for NAC transcription factors in Arabidopsis thaliana”
